Potency and outcome data for 25 compounds are collected here from PubChem BioAssay (Tox21).

Results filed as inconclusive are left out. The source made the active and inactive calls. Unless noted, calls follow the shape of the dose curve; as a rule, active = well fitted curve in the direction sought with a large enough effect in the repeat runs; inconclusive = weak or mixed curves; inactive = no such curve, though single readings can be large; an effect the other way counts as inactive or inconclusive.

Test [1] can be described thus: qHTS assay to identify small molecule antagonists of the glucocorticoid receptor (GR) signaling pathway - cell viability counter screen (AID 720693). Also: nearly all actives have a fitted effect of over 55% in size.
Test [2] is described as follows: qHTS assay for identifying genotoxic compounds that show differential cytotoxicity against isogenic chicken DT40 cell lines with known DNA damage response pathways - Rev3 mutant cell line (AID 743014). Also: nearly all actives have a fitted effect of over 55% in size. Also: potency is read from the fitted curve at half-maximal effect. On the technique in general: qHTS replaces the single test concentration by a dilution series.
Test [3] is described as follows: qHTS assay for identifying genotoxic compounds that show differential cytotoxicity against isogenic chicken DT40 cell lines with known DNA damage response pathways - Rad54/Ku70 mutant cell line (AID 743015). Also: nearly all actives have a fitted effect of over 60% in size. Also: potency is read from the fitted curve at half-maximal effect.
Test [4] in a line: qHTS assay to identify small molecule antagonists of the androgen receptor (AR) signaling pathway - cell viability counter screen (AID 743033; also: nearly all actives have a fitted effect of over 45% in size).
The nature of test [5]: qHTS assay to identify small molecule antagonists of the androgen receptor (AR) signaling pathway using the MDA cell line - cell viability counter screen (AID 743041; also: nearly all actives have a fitted effect of over 45% in size). A digest of the protocol: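 qHTS viability read-out; MDA-kb2 AR-luc; R1881-stimulated; 16 h exposure at 37C, 0% CO2; CellTiter-Fluor, 30 min; fluorescence intensity.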
A short description of test [6]: qHTS assay for identifying genotoxic compounds that show differential cytotoxicity against isogenic chicken DT40 cell lines with known DNA damage response pathways - wild type cell line (AID 743012). Also: nearly all actives have a fitted effect of over 60% in size. Also: potency is read from the fitted curve at half-maximal effect. A digest of the protocol: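 Cytotoxicity in repair-proficient parental chicken DT40 cells serves as the comparator for Rad54/Ku70- and Rev3-deficient lines. Cells were exposed to compounds for 40 h at 37 C/5% CO2, and ATP-based luminescence (CellTiter-Glo) measured viability.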

Test [7] has as its target Androgen receptor (Homo sapiens) (UniProt P10275). Briefly: qHTS assay to identify small molecule antagonists of the androgen receptor (AR) signaling pathway (AID 743035; active = well fitted inhibition curve with a large enough effect in the signal ratio in the repeat runs, not every such curve was filed as active; the % refers to the signal ratio). The essentials:
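Steps: seed AR-UAS-bla GripTite HEK293 cells, incubate 4 h at 37C; pin in test compound, then add agonist R1881; incubate 16 h at 37C; add LiveBLAzer B/G FRET substrate, 2 h at room temperature; read fluorescence.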

Test [8] has the same target. Description: qHTS assay to identify small molecule agonists of the androgen receptor (AR) signaling pathway (AID 743036; active = well fitted activation curve with a large enough effect in the signal ratio in the repeat runs, with a control signal flat, not every such curve was filed as active; the % refers to the signal ratio). A digest of the protocol:
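In this Tox21 qHTS, 2,000 HEK293 AR-bla cells per well were incubated with compounds for 16 h at 37C and 5% CO2. Fluorescence intensity was recorded 2 h after adding LiveBLAzer B/G FRET substrate at room temperature.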

The target is the same in test [9]. Briefly: qHTS assay to identify small molecule agonists of the androgen receptor (AR) signaling pathway using the MDA cell line (AID 743040; also: nearly all actives have a fitted effect of over 20% in size). The essentials:
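Agonist activity is measured as luciferase luminescence in human MDA-kb2 cells whose MMTV reporter responds to both AR and GR. Compounds in DMSO incubate 16 h at 37C, 0% CO2, and ONE-Glo is read after 30 min.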

Test [10] has the same target. Description: qHTS assay to identify small molecule antagonists of the androgen receptor (AR) signaling pathway using the MDA cell line (AID 743042; also: nearly all actives have a fitted effect of over 55% in size). A digest of the protocol:
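MDA-kb2 cells (human breast carcinoma, stably carrying an MMTV-luciferase reporter responsive to AR and GR) were plated at 3,000 cells/well and preincubated 5 hr at 37C, then given compound plus R1881 agonist for 16 h. ONE-Glo luminescence was read.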

Sequence of Androgen receptor (Homo sapiens) (P10275 whole entry, looked up): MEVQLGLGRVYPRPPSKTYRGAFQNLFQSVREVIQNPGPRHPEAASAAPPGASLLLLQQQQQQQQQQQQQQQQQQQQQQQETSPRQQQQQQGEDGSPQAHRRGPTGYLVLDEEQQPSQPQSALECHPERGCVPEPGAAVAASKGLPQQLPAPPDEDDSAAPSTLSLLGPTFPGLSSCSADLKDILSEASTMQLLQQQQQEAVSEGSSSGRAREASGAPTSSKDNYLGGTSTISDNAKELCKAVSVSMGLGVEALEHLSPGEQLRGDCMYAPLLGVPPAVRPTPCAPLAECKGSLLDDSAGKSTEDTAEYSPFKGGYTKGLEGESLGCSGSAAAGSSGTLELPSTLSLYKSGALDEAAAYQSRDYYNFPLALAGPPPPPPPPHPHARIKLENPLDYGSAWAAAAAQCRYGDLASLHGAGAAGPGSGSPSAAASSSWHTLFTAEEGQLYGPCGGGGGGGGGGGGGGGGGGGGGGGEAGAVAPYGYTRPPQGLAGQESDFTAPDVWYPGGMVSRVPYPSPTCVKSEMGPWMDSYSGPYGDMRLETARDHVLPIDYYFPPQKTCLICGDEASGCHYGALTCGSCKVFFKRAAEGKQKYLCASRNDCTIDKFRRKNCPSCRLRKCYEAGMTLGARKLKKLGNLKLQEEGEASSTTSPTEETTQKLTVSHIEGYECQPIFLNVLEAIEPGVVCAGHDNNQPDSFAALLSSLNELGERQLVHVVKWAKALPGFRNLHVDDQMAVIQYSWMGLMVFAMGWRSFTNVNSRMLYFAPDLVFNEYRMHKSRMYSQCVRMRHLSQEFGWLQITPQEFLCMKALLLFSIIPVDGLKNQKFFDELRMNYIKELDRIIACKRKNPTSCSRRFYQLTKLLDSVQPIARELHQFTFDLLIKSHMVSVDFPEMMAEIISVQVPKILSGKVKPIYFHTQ

Turning to `O=C(O)CCC(=O)OC[C@@H](NC(=O)C(Cl)Cl)[C@H](O)c1ccc([N+](=O)[O-])cc1`, the Potency result in test [1], in [2], in test [3], in [4] and in test [5] was “inactive” in each case.
On to `CC(C)C1CCC(C(=O)N[C@H](Cc2ccccc2)C(=O)O)CC1` (stereo partly drawn), for which the Potency entry in test [1], in test [6], in test [3], in test [4] and in test [5] was “inactive” each time.
Turning to `CCCCOC(=O)CCCCC(=O)OCCCC`, the Potency result in test [1], in test [6], in test [3], in test [4] and in [5] was “inactive” in each case.
With `Cc1ccc(N(CC2=NCCN2)c2cccc(O)c2)cc1`, the Potency result in test [1], in test [4] and in test [5] was “inactive” in each case. For the same compound, in test [6], the Potency was 23.7 µM (active).
Regarding `CCC(CO)(CO)CO`, the Potency result in test [1], in test [6], in [4], in [7], in test [9] and in test [5] was “inactive” throughout. Further, in test [10], the Potency entry is “inactive”. Moreover, in test [8], the compound was called inactive.
`FC(F)(F)C(F)(F)C(F)(F)C(F)(F)CCI`: the Potency entry in [1], in test [6], in [3], in test [4] and in [5] was “inactive” in each case.
For `Cc1cn([C@H]2C[C@H](F)[C@@H](CO)O2)c(=O)[nH]c1=O`, the Potency entry in [1], in test [2], in test [3], in [4], in [7] and in test [9] was “inactive” throughout. Further, the Potency entry in test [5] and in test [10] was “inactive” in each case. Besides, in test [8], the compound was classed as inactive.
For `COc1ccc(CCN(C)CCCN2CCc3cc(OC)c(OC)cc3CC2=O)cc1OC`, the Potency result in [1], in [2], in test [3], in [4] and in test [5] was “inactive” throughout.
Consider `COc1cc(NC(C)CCCN)c2ncccc2c1` (stereo not drawn), for which the Potency result in test [1] and in [5] was “inactive” each time. For the same compound, the Potency in test [6] was 11.4 µM (active); in test [3] it was 12.7 µM (active).
For the compound `c1ccc(CCCc2ccncc2)cc1`, the Potency entry in test [1], in [6], in test [3], in test [4] and in test [5] was “inactive” throughout.
For the compound `O=S(=O)(Cl)c1c(Cl)cccc1Cl`, the Potency result in [1], in [2], in [3], in test [4], in [9] and in [5] was “inactive” in each case. In addition, in test [10], the Potency result was “inactive”. In addition, the compound was called inactive in test [8].
As to `CC(=O)OCC(=O)[C@@]1(OC(C)=O)[C@@H](C)C[C@H]2[C@@H]3C[C@H](F)C4=CC(=O)C=C[C@]4(C)[C@@]3(F)[C@@H](O)C[C@@]21C`, the Potency entry in test [1], in test [4] and in [5] was “inactive” throughout. For the same compound, the Potency in [6] is 26.6 µM (active); in [2], 11.9 µM (active).
For the compound `Nc1ccc(S(=O)(=O)NCc2ccccc2)cc1`, the Potency result in test [1], in test [6], in test [3] and in test [4] was “inactive” in each case.
`COC1CCC=CO1` (stereo not drawn): the Potency result in test [1], in test [6], in test [3], in [4] and in test [5] was “inactive” in each case.
For `C[C@@H]1C[C@H]2[C@@H]3CCC4=CC(=O)C=C[C@]4(C)[C@@]3(F)[C@@H](O)C[C@]2(C)[C@@]1(O)C(=O)COP(=O)(O)O`, the Potency result in test [1], in [6], in [3], in [4] and in [5] was “inactive” throughout.
Consider `CCCCCCCC(=O)Oc1c(Br)cc(C#N)cc1Br`, for which the Potency entry in test [1], in [6], in test [2] and in [5] was “inactive” throughout.
Regarding `O=C(Oc1ccccc1)c1ccc2ccccc2c1O`, the Potency entry in test [1], in test [4], in test [7], in [9], in test [5] and in test [10] was “inactive” in each case. For the same compound, the Potency in [2] was 54.5 µM (active); in test [3], 48.6 µM (active). The outcome in [8] was inactive.
Regarding `COC(=O)CC(C(C)=O)C(=O)OC` (stereo not drawn), the Potency entry in [1], in test [6], in test [3], in test [4], in test [7] and in test [9] was “inactive” throughout. The Potency result in test [5] and in [10] was “inactive” in each case. In addition, the compound was classed as inactive in test [8].
For the compound `O=C(c1ccccc1)c1ccc(O)cc1`, the Potency result in test [1], in test [4], in test [9], in [5] and in test [10] was “inactive” each time.
For the compound `CC(=O)OCCC(C)CC(C)(C)C` (stereo not drawn), the Potency entry in [6], in test [2], in [3], in test [4] and in test [5] was “inactive” throughout.
Regarding `CCN(Cc1cccc(S(=O)(=O)O)c1)c1ccc(C(=C2C=CC(=[N+](CC)Cc3cccc(S(=O)(=O)O)c3)C=C2)c2ccc(O)cc2S(=O)(=O)[O-])cc1`, the Potency is 10.5 µM (active) in test [6], 9.32 µM (active) in test [2] and 11.7 µM (active) in test [3].
Turning to `CC(C)OC(=O)c1ccccc1C(=O)OC(C)C`, the Potency result in test [1], in [4] and in [5] was “inactive” each time. In test [2], the Potency is 43.3 µM (active).
Consider `CNc1c2c(nn1C)CCCC2`, for which the Potency result in [1], in test [2], in [3], in test [4] and in [5] was “inactive” in each case.
In the case of `CC(C)(C)C(O)/C=C/c1ccc2c(c1)OCO2` (stereo not drawn), the Potency result in test [1], in test [4] and in [5] was “inactive” throughout.
Turning to `CC/C=C\C/C=C\C/C=C\CCCCCCCC(=O)OCC`, the Potency entry in [1], in test [4] and in test [5] was “inactive” throughout. The Potency in test [3] is 70.1 µM (active).
